Measurements reported in PubChem BioAssay (Tox21).
Unmarked numbers belong to inactive results. Records with an inconclusive call do not appear. A call without a number means that no potency is given here. The source made the active and inactive calls. Unless noted, the call rests on the fitted dose curve; in most records, active means well fitted curve in the direction sought with a large enough effect in the repeat runs; inconclusive means weak or mixed curves; inactive means no such curve, though single readings can be large; an effect the other way counts as inactive or inconclusive.

Tests used:
[1] = qHTS RealTime-Glo MT Cell Viability Assay in HEK293 cells - 0 hour (AID 1224880); further: top concentration of the series differs between compounds; nearly all actives have a fitted effect of over 45% in size
Procedure, shortened: (§1)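 Viable HEK293 cells reduce a cell-permeant prosubstrate; the product diffuses out and is consumed by NanoLuc in the medium to give light. Compounds went in after a 5 h incubation and plates were read over the treatment course.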

[2] = A CellTox Green Cytotoxicity Assay to monitor cytotoxicity in HEK293 cells - 32 hour (AID 1224881); further: nearly all actives have a fitted effect of over 40% in size
Procedure, shortened: (§2)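 Fluorescence intensity, read at 0, 8, 16, 24, 32 and 40 h of compound treatment, reflected dye binding to DNA of dead HEK293 cells; compounds (23 nL, DMSO) were added 5 h after plating cells with reagent.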

[3] = A CellTox Green Cytotoxicity Assay to monitor cytotoxicity in HepG2 cells - 0 hour (AID 1224882); further: nearly all actives have a fitted effect of over 35% in size
Procedure, shortened: (§3)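 Using 1536-well format, dye-containing HepG2 suspension was seeded, allowed 5 h at 37 C/5% CO2, dosed by pintool with compounds, positive and negative controls, and imaged for fluorescence across 40 h.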

[4] = A CellTox Green Cytotoxicity Assay to monitor cytotoxicity in HEK293 cells - 8 hour (AID 1224884); further: nearly all actives have a fitted effect of over 35% in size
Procedure, shortened: as §2

[5] = qHTS RealTime-Glo MT Cell Viability Assay in HepG2 cells - 16 hour (AID 1224885); further: nearly all actives have a fitted effect of over 50% in size
Procedure, shortened: (§4)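 Real-time, nonlytic viability: 600 HepG2 cells/well mixed with NanoLuc enzyme plus prosubstrate; 5 h settle, compound (DMSO) added by pintool; luminescence monitored over 40 h at 37 C.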

[6] = qHTS RealTime-Glo MT Cell Viability Assay in HEK293 cells - 24 hour (AID 1224886); further: top concentration of the series differs between compounds; nearly all actives have a fitted effect of over 50% in size
Procedure, shortened: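 Cells + reagent dispensed (600 cells/well, HEK293) → 5 h at 37 C/5% CO2 → 23 nL compound in DMSO pinned → 40 h at 37 C → luminescence read at 0, 8, 16, 24, 32, 40 h.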

[7] = qHTS RealTime-Glo MT Cell Viability Assay in HEK293 cells - 8 hour (AID 1224887); further: top concentration of the series differs between compounds; nearly all actives have a fitted effect of over 50% in size
Procedure, shortened: as §1

[8] = A CellTox Green Cytotoxicity Assay to monitor cytotoxicity in HEK293 cells - 16 hour (AID 1224888); further: nearly all actives have a fitted effect of over 35% in size
Procedure, shortened: as §2

[9] = qHTS RealTime-Glo MT Cell Viability Assay in HepG2 cells - 0 hour (AID 1224889); further: nearly all actives have a fitted effect of over 50% in size
Procedure, shortened: as §4

[10] = A CellTox Green Cytotoxicity Assay to monitor cytotoxicity in HepG2 cells - 8 hour (AID 1224890); further: nearly all actives have a fitted effect of over 45% in size
Procedure, shortened: as §3

[11] = qHTS assay to identify small molecule antagonists of the estrogen receptor alpha (ER-alpha) signaling pathway using the BG1 cell line in the presence of 0.1 nM 17-beta-estradiol - cell viability counter screen (AID 1259241); further: nearly all actives have a fitted effect of over 40% in size
Procedure, shortened: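 In this screen, hormone-deprived VM7Luc4E2 cells were seeded at 4,000 per well, dosed with compound and 0.1 nM estradiol final, and incubated 22 hr at 37C and 5% CO2; fluorogenic live-cell protease signal reported viability.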

[12] = qHTS assay to identify small molecule antagonists of the androgen receptor (AR) signaling pathway using the MDA cell line in the presence of 0.5 nM R1881 - cell viability counter screen (AID 1259242); further: nearly all actives have a fitted effect of over 45% in size
Procedure, shortened: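 Viability of MDA-kb2 cells was multiplexed with the luciferase AR readout; after 16 hr with compounds and R1881 at 0.5 nM final, CellTiter-Fluor fluorescence was recorded.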

[13] = molecular target: Estrogen receptor (Homo sapiens) (UniProt P03372); assay: qHTS assay to identify small molecule antagonists of the estrogen receptor alpha (ER-alpha) signaling pathway using the BG1 cell line in the presence of 0.1 nM 17-beta-estradiol (AID 1259244); further: nearly all actives have a fitted effect of over 50% in size
Estrogen receptor (Homo sapiens), sequence (P03372 whole entry, looked up): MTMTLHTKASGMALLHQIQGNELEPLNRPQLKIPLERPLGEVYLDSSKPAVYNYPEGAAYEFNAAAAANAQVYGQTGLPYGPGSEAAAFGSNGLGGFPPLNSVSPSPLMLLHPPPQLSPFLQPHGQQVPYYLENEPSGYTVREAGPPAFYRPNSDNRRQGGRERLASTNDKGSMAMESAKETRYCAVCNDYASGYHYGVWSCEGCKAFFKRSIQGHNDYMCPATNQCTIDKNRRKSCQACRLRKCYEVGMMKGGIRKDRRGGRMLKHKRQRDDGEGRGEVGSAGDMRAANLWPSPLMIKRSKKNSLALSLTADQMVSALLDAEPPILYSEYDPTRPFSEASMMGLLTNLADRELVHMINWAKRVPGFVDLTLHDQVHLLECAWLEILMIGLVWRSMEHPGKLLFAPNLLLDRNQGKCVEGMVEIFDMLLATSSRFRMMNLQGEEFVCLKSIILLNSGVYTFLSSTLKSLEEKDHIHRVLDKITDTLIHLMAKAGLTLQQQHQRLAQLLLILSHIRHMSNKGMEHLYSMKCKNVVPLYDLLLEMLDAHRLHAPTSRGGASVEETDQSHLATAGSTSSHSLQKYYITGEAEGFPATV
Procedure, shortened: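 Estradiol at 0.1 nM (final) stimulates the endogenous ER-alpha of VM7Luc4E2 cells carrying an ERE-driven luciferase; compounds are co-incubated 22 h at 37C and luciferase output quantified by luminescence.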

[14] = qHTS assay to identify small molecule HDAC inhibitors (AID 1259364); further: potency means the concentration at half of the fitted maximal effect;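 further: wild-type HCT-116 cells with endogenous class I/II HDAC activity; nearly all actives have a fitted effect of over 45% in size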
Procedure, shortened: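 Read-out: luminescence of HDAC-Glo I/II reagent, 30 min RT, reflecting class I/II deacetylase activity in whole HCT-116 cells pre-exposed 2 h to DMSO-dissolved compounds.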

[15] = qHTS assay to identify small molecule HDAC inhibitors - cell viability counter screen (AID 1259365)
Procedure, shortened: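 Measured quantity is CellTiter-Glo luminescence from wild-type HCT-116 cells after compound incubation of 2hr at 37C, 5% CO2; reagent developed 30min at room temperature.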

[16] = qHTS assay to identify small molecule agonists of the sonic hedgehog signaling (Shh) pathway - cell viability counter screen (AID 1259366); further: nearly all actives have a fitted effect of over 50% in size
Procedure, shortened: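 In quantitative high-throughput format, 3T3 Gli1-Luc cells were exposed to compounds for 24hr and multiplexed for viability using CellTiter-Fluor, incubated 1hr at 37C before the fluorescence read.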

[17] = qHTS assay to identify small molecule antagonists of the sonic hedgehog signaling (Shh) pathway - cell viability counter screen (AID 1259367); further: nearly all actives have a fitted effect of over 55% in size
Procedure, shortened: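 NIH/3T3-derived Gli1-Luc reporter cells (2,000 per well) rested 4 hr at 37 C, then received DMSO compounds plus conditioned medium. After 23 hr of treatment, CellTiter-Fluor was added for 1 hr at 37C and fluorescence read.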

[18] = qHTS assay to identify small molecule phospholipidosis (PLD) inducers (AID 1259344; active means well fitted curve in the direction sought with a large enough effect; an effect the other way counts as inactive or inconclusive)
Procedure, shortened: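 HepG2 cells on collagen I, attached 4 h at 37 C, were co-treated with compound and LipidTOX Red dye for 24 h at 37 C, then fixed with paraformaldehyde plus Hoechst 33342 and imaged by high-content microscopy for phospholipid accumulation.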

[19] = A CellTox Green Cytotoxicity Assay to monitor cytotoxicity in HepG2 cells - 32 hour (AID 1224883); further: nearly all actives have a fitted effect of over 50% in size
Procedure, shortened: as §3

[20] = molecular target: Androgen receptor (Homo sapiens) (UniProt P10275); assay: qHTS assay to identify small molecule antagonists of the androgen receptor (AR) signaling pathway using the MDA cell line in the presence of 0.5 nM R1881 (AID 1259243); further: nearly all actives have a fitted effect of over 50% in size
Androgen receptor (Homo sapiens), sequence (P10275 whole entry, looked up): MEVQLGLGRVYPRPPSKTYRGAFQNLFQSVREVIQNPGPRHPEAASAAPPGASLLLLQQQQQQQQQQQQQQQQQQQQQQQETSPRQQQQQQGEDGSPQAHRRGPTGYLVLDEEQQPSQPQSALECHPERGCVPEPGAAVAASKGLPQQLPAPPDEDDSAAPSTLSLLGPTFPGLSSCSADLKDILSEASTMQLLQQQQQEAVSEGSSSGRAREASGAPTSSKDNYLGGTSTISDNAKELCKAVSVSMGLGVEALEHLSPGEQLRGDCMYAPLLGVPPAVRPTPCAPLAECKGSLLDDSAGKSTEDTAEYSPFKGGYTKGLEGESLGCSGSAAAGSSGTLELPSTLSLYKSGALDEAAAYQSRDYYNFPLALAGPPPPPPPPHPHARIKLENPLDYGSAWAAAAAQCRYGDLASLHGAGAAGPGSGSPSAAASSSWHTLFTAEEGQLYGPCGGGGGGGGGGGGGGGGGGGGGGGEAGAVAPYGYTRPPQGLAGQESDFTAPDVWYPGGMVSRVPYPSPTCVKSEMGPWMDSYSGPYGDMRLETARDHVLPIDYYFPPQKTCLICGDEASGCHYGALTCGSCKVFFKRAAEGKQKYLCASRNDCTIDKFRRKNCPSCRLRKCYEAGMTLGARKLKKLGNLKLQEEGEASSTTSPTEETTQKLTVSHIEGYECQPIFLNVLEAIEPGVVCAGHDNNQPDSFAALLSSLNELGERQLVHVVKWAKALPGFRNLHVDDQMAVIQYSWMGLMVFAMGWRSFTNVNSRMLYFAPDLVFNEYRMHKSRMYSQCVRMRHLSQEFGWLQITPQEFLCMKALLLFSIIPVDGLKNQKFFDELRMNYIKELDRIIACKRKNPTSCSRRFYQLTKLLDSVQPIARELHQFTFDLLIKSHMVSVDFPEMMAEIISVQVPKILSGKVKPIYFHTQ
Procedure, shortened: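 Reporter cells cultured without CO2 receive test chemicals, then 0.5 nM R1881 final; after 16 hr at 37C, ONE-Glo is added and light output recorded.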

Structure (SMILES)	outcome [1]	Potency [2]	Potency [3]	Potency [4]	outcome [5]	Potency [6]	Potency [7]	Potency [8]	Potency [9]	Potency [10]	outcome [11]	outcome [12]	outcome [13]	Potency [14]	outcome [15]	Potency [16]	outcome [17]	Potency [18]	Potency [19]	Potency [20]
C=C(C)C1CC=C(C)C(O)C1 (stereo not drawn)	inactive	inactive	inactive	inactive	inactive	inactive	inactive	inactive	inactive	inactive	inactive	inactive	inactive	inactive	inactive	inactive	inactive	–	–	–
CC(C)=CC(=O)O	inactive	inactive	inactive	inactive	inactive	inactive	inactive	inactive	inactive	inactive	inactive	inactive	inactive	inactive	–	–	inactive	–	–	–
CCCc1ccccc1O	inactive	inactive	inactive	inactive	inactive	inactive	inactive	inactive	inactive	inactive	inactive	inactive	–	inactive	inactive	inactive	inactive	–	–	–
CC(=O)CCc1ccc(O)cc1	inactive	inactive	inactive	inactive	inactive	inactive	inactive	inactive	inactive	inactive	inactive	inactive	inactive	inactive	inactive	–	inactive	–	–	–
OC/C=C/c1ccccc1	inactive	inactive	inactive	inactive	inactive	inactive	inactive	inactive	inactive	inactive	inactive	inactive	–	inactive	inactive	inactive	inactive	inactive	–	–
CC(O)CN(CCCN(C)C)CCCN(C)C (stereo not drawn)	inactive	inactive	inactive	inactive	–	inactive	–	inactive	inactive	inactive	inactive	inactive	–	–	inactive	inactive	inactive	–	inactive	–
CCCCCN(CCCCC)C(=O)C(CCC(=O)O)NC(=O)c1ccc(Cl)c(Cl)c1 (stereo not drawn)	inactive	inactive	inactive	inactive	inactive	inactive	inactive	inactive	inactive	inactive	inactive	inactive	inactive	–	inactive	inactive	inactive	inactive	–	inactive
CO[Si](OC)(OC)OC	inactive	inactive	inactive	inactive	inactive	inactive	inactive	inactive	inactive	inactive	inactive	inactive	–	inactive	inactive	inactive	inactive	–	–	–
N#CCN(CC#N)CCN(CC#N)CC#N	inactive	inactive	inactive	inactive	inactive	inactive	inactive	inactive	inactive	inactive	inactive	inactive	–	inactive	inactive	inactive	inactive	–	–	–
C1C2OC2C2C1C1CC2C2OC12 (stereo not drawn)	inactive	inactive	inactive	inactive	inactive	inactive	inactive	inactive	inactive	inactive	inactive	inactive	–	inactive	inactive	inactive	inactive	–	–	–
Cc1ccccc1C(=O)O	inactive	inactive	inactive	inactive	inactive	inactive	inactive	inactive	inactive	inactive	inactive	inactive	–	30.1 µM (active)	inactive	inactive	–	–	–	–
C#CC(O)C(CC)CCCC (stereo not drawn)	inactive	inactive	inactive	–	inactive	inactive	inactive	inactive	inactive	inactive	inactive	inactive	–	inactive	inactive	inactive	inactive	–	inactive	inactive
CC(C)(C)N(CCO)CCO	inactive	inactive	inactive	inactive	inactive	inactive	inactive	inactive	inactive	inactive	inactive	inactive	inactive	–	inactive	inactive	inactive	–	–	–
COC(=O)[C@H]1[C@H]2C[C@@H]3c4[nH]c5cc(OC)ccc5c4CCN3C[C@H]2C[C@@H](OC(=O)COc2ccc(OC)cc2)[C@@H]1OC	inactive	inactive	inactive	–	inactive	inactive	–	inactive	inactive	inactive	inactive	inactive	inactive	inactive	–	inactive	inactive	inactive	inactive	–
C=C(C)[C@@H]1CCC2=CC(=O)C[C@@H](C)[C@]2(C)C1	inactive	inactive	inactive	inactive	inactive	inactive	inactive	inactive	inactive	inactive	inactive	inactive	inactive	inactive	inactive	–	inactive	–	–	–
Nc1nc2c(ncn2CCC(CO)CO)c(=O)[nH]1	inactive	inactive	inactive	inactive	inactive	inactive	inactive	inactive	inactive	inactive	inactive	inactive	inactive	–	inactive	inactive	inactive	inactive	–	–
